In PubChem BioAssay (NCATS):
Records with an inconclusive call do not appear. Values without a mark were called inactive. Calls come from the whole dose curve; as a rule, active = well fitted cell-killing curve with a large enough effect; inconclusive = small, poorly fitted or top-dose-only effect, or effect the other way; inactive = flat fitted curve, though single readings scatter. Where a SMILES comes first, the peptide text is derived from it. The star is where a group is joined. AFC = O=c1cc(C(F)(F)F)c2ccc(N*)cc2o1

Tested on: C33A
Assay: Primary qHTS to identify gynecologic anti-cancer compounds using libraries of approved drugs and bioactive compounds (AID 1345084); note: nearly all actives have a fitted effect of over 55% in size
Settings: Gynecologic cancer cell panel viability, ATPlite luminescence, 48 h; series mostly up to 57.5 µM; activity change, negative = cytotoxicity: at the top concentration
In short: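 Cells, 1,000 per well, plated 16 h, then exposed 48 h at 37 C to compounds. Viability by ATPlite luminescence after 15 min at room temperature.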
% is set by controls: 0 for no effect and ±100 for the full control effect.

Compared with `O=C(NCC(O)CO)c1ccncc1Nc1ccc(I)cc1F` (stereo unspecified), `COC(=O)N(C)c1c(N)nc(-c2nn(Cc3ccccc3F)c3ncccc23)nc1N` is higher in “activity change, negative = cytotoxicity” value: -0.488% for the first, 15.6% for the second.

First: C=C1CCCC2(C)CC3(OC)OC(=O)C(C)=C3CC12 (stereo unspecified)
Second: CC1=C2C[C@H]3O[C@@]3(C)CCC3O[C@@]3(C)C[C@@]2(O)OC1=O (stereo partly specified)
The “activity change, negative = cytotoxicity” value of the first is lower: -1.82% for the first, 4.22% for the second.

Compared with `C=C(C(=O)O)C1CCC2(C)CCC(O)C(=C)C2C1` (stereo unspecified), `CC12CCC3c4ccc(OC5OC(C(=O)O)C(O)C(O)C5O)cc4CCC3C1CCC2O` (stereo unspecified) is higher in “activity change, negative = cytotoxicity” value: 17.8% for the first, 19.2% for the second.

For `O=C(O)c1cccc(S(=O)(=O)N2CCc3ccccc3C2)c1`, the “activity change, negative = cytotoxicity” value was 0.93%.

First: CC1(C)CC2=C3C=CC4C5(C)CCC(O)C(C)(C)C5CCC4(C)C3(C)CCC2(C)C(O)C1 (stereo unspecified)
Second: COC(=O)C12C(=O)C(C)=C(O)C1(C)C(C)=CC1C3(CO)CCC(O)C(C)(C)C3CCC12C (stereo unspecified)
The “activity change, negative = cytotoxicity” value of the first is lower: -0.589% [at 25.3 µM] for the first, 5.26% [at 25.3 µM] for the second.

Compared with `COC(=O)C1=CO[C@@H](O[C@@H]2O[C@H](CO)[C@@H](O)[C@H](O)[C@H]2O)[C@H]2[C@@H]1CC(OC)O[C@@H]2C` (stereo partly specified), `CC12CCC(C(OC3OC(COC4OCC(O)(CO)C4O)C(O)C(O)C3O)C1)C(C)(C)O2` (stereo unspecified) is higher in “activity change, negative = cytotoxicity” value: 2.49% [at 25.3 µM] for the first, 3.51% [at 25.3 µM] for the second.

Compared with `CC(C)=CCC/C(C)=C/CCC1(C)Oc2c(c(O)cc3c2CN(C(CCC(=O)O)C(=O)O)C3=O)CC1O` (stereo unspecified), `COc1ccc(/C=C/C(=O)O[C@H]2[C@H](O[C@H]3[C@@H]4C=CO[C@@H](O[C@@H]5O[C@H](CO)[C@@H](O)[C@H](O)[C@H]5O)[C@@H]4[C@@]4(CO)O[C@@H]34)O[C@@H](C)[C@H](O)[C@H]2OC(C)=O)cc1` is lower in “activity change, negative = cytotoxicity” value: -0.444% [at 25.3 µM] for the first, -5.22% [at 25.3 µM] for the second.

First: C=C1[C@H](OC(C)=O)[C@H]2[C@@H](OC(C)=O)[C@](C)(OC(C)=O)C[C@]2(OC(C)=O)C(=O)[C@H](C)/C=C/C(C)(C)C(=O)[C@H](OC(=O)C(C)C)[C@H]1OC(C)=O
Second: C=C1C(O)CC2C(C(=O)O)=COC(O[C@@H]3O[C@H](COC(=O)/C=C/c4ccc(O)cc4)[C@@H](O)[C@H](O)[C@H]3O)C12 (stereo partly specified)
The “activity change, negative = cytotoxicity” value of the first is higher: 6.15% [at 25.3 µM] for the first, -2% [at 25.3 µM] for the second.

Compared with `O=C(O)Cc1cn(C2OCC(O)C(O)C2O[C@@H]2O[C@H](CO)[C@@H](O)[C@H](O)[C@H]2O)c2ccccc12` (stereo partly specified), `CC(C)C(C#N)O[C@@H]1O[C@H](CO[C@@H]2O[C@@H](C)[C@H](O)[C@@H](O)[C@H]2O)[C@@H](O)[C@H](O)[C@H]1O` (stereo partly specified) is higher in “activity change, negative = cytotoxicity” value: -4.19% [at 25.3 µM] for the first, -1.37% [at 25.3 µM] for the second.

Going from `C[C@@H]1O[C@@H](O[C@@H]2[C@@H](O[C@@H]3O[C@@H](C)[C@H](O[C@@H]4OC[C@H](O)[C@H](O[C@@H]5OC[C@@H](O)[C@H](O)[C@H]5O)[C@H]4O)[C@@H](O[C@@H]4OC[C@](O)(CO)[C@H]4O)[C@H]3O)[C@H](OC(=O)[C@]34CCC(C)(C)C[C@H]3C3=CCC5[C@@]6(C)C[C@H](O)[C@H](O[C@@H]7O[C@H](CO[C@@H]8OC[C@H](O)[C@H](O)[C@H]8O)[C@@H](O)[C@H](O)[C@H]7O)C(C)(C)C6CC[C@@]5(C)[C@]3(C)C[C@H]4O)OC[C@H]2O)[C@H](O)[C@H](O)[C@H]1O` (stereo partly specified) to `C[C@@H]1O[C@@H](O[C@H]2[C@H](O)[C@@H](O[C@@H]3O[C@H](CO)[C@@H](O)[C@H](O[C@@H]4O[C@H](CO)[C@@H](O)[C@H](O)[C@H]4O)[C@H]3O)[C@H](O[C@H]3CC[C@@]4(C)C(=CC[C@@H]5C4CC[C@@]4(C)C5C[C@@H]5OC6(CC[C@@](C)(CO[C@@H]7O[C@H](CO)[C@@H](O)[C@H](O)[C@H]7O)O6)[C@@H](C)[C@@H]54)C3)O[C@@H]2CO)[C@H](O)[C@H](O)[C@H]1O` (stereo partly specified), the activity change, negative = cytotoxicity rises from -0.354% [at 6.55 µM] to 0.269% [at 6.55 µM].

`COC1CC(OC2CCC3(C)C(=CCC4C3C(OC(C)=O)C(OC(=O)/C=C/c3ccccc3)C3(C)C(C(C)O)CCC43O)C2)OC(C)C1OC1CC(OC)C(OC2OC(C)C(OC3OC(CO)C(O)C(O)C3O)C(OC)C2O)C(C)O1` (stereo unspecified) gave an activity change, negative = cytotoxicity of -4.62% [at 6.55 µM].

Going from `CC(=O)N[C@@H](Cc1c[nH]c2ccccc12)C(=O)N[C@@H](CCC(=O)O)C(=O)N[C@@H](Cc1cnc[nH]1)C(=O)N[C@@H](CC(=O)O)C(=O)Nc1ccc2c(C(F)(F)F)cc(=O)oc2c1` (Ac-WEHD-{AFC}) to `O=C(/C=C\c1ccc(O)cc1)N[C@@H](Cc1ccc(O)cc1)C(=O)O`, the “activity change, negative = cytotoxicity” value falls from 20.3% [at 38.5 µM] to 17.9% [at 38.5 µM].

First: C=C1C[C@]23C[C@H]1CC[C@H]2[C@@]1(C)CCC[C@@]2(C)C(=O)O[C@@H]([C@@H]3O)[C@@H]12
Second: CC(=O)O[C@H]1CC[C@H](C)[C@@]2(C)[C@H](OC(C)=O)c3c(C)coc3C(=O)[C@H]12
The “activity change, negative = cytotoxicity” value of the first is higher: -0.376% [at 38.5 µM] for the first, -8.98% [at 38.5 µM] for the second.

In the case of `CC(O)CCC1C(CO[C@@H]2O[C@H](CO)[C@@H](O)[C@H](O)[C@H]2O)CC(O)CC1(C)C` (stereo partly specified), the “activity change, negative = cytotoxicity” value is reported as -1.35% [at 38.5 µM].

`C[C@@H]1O[C@@H](O[C@H]2[C@@H](OC(=O)[C@]34CCC(C)(C)CC3C3=CCC5[C@@]6(C)C[C@H](O)[C@H](O[C@@H]7O[C@H](C(=O)O)[C@@H](O)[C@H](O)[C@H]7O)[C@@](C)(C(=O)O)C6CC[C@@]5(C)[C@]3(C)CC4)OC[C@H](O)[C@@H]2O)[C@H](O)[C@H](O)[C@H]1O[C@@H]1OC[C@@H](O)[C@H](O)[C@H]1O` (stereo partly specified) was tested, and the activity change, negative = cytotoxicity was 1.85% [at 11.6 µM].
